Measured values from PubChem BioAssay AID1053125 (Broad Institute, 2014).
Entries with a potency or affinity are not part of this list. Values without a mark were called inactive.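 How the source made its calls: active means viability loss whose fitted half-maximal concentration is at most twice the top valid tested dose; inconclusive means flat curve with 30 to 70% loss, or poor fit; inactive means the rest.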

experiment: HepG2 cell cytotoxicity, dose response, cytotoxicity control, ATP luminescence, cherry-pick, set 6 (AID 1053125); settings: HepG2 viability, ATP luminescence (CellTiter-Glo), 72 h; series mostly up to 26 µM; activity change, negative = cytotoxicity: at the top concentration

Row | SMILES | activity change, negative = cytotoxicity
1 | CC(C)OP(=O)(O)NC(=O)c1ccccc1 | -5.2%
2 | CC12CC(c3ccccc3O1)C(C(=O)OCc1ccccc1)C(=O)N2 (stereo not drawn) | -4.78%
3 | N#CC1=C(N)Oc2cc(O)ccc2C1c1ccc2c(c1)OCO2 (stereo not drawn) | -4.19%
